Experimental findings from PubChem BioAssay AID624297 (National Center for Advancing Translational Sciences (NCATS), 2012) are described below.

Structures are written as SMILES. Several values for one entry are separate records, joined by “and”; a condition that tells them apart may be missing. Equal entries are not always repeated. Screen size: about 340,000 compounds; about 6,200 (1.8%) were called active. Where a call stands in place of a potency, no number is given. Roughly 10% stayed inconclusive and do not appear here. Calls follow the shape of the dose curve; as a rule, active = well fitted activation curve with a large enough effect; inconclusive = small, poorly fitted or top-dose-only effect; inactive = no such curve, though single readings can be large or run the other way. This excerpt belongs to a sample that is enriched for actives. Some structures have more than one record in an assay (separate samples or runs), and their calls can disagree.
Potency is read from the fitted curve at half-maximal effect.

This experiment is described as follows: A quantitative high throughput screen for small molecules that induce DNA re-replication in SW480 colon adenocarcinoma cells. Also: nearly all actives have a fitted effect of over 55% in size. The note with it: Hoechst DNA content imaging, 48 h; series mostly up to 46.1 µM. The text has this: H Molecular Libraries Probe Production Network [MLPCN] NIH Chemical Genomics Center [NCGC] MLPCN Grant: Fast Track K99 CA136555 Assay Provider: Melvin DePamphilis, NICHD, NIH Assay Overview Eukaryotic cells normally restrict genome duplication to once per cell division. When this process is aberrant, DNA re-replication occurs when cells reinitiate DNA replication before the first round of replication is complete. DNA re-replication induces the DNA damage response, arrests cell proliferation, and triggers apoptosis. The cell cycle components cyclin A, Cdt-1, Cdc6 and geminin are critical regulators of this process and their misregulation results in DNA re-replication in normal and cancer cells. To identify compounds that induce re-replication in normal cells, an image-based assay was used to measure DNA content of nuclei, as detected by the fluorescent DNA binding dye, Hoechst. Cell nuclei were imaged by a fluorescence scanning plate imager and compounds that induce DNA re-replication were identified by the increase of nuclei with elevated fluorescence intensity
For screening, 250 cells in 5 uL/well were dispensed into black clear 1536-well plates (Aurora) using a solenoid-based dispenser. Following transfer of 23 nL compound or DMSO vehicle by a pin tool, the plates were incubated 48 hr at 37 C and 5% CO2. After addition of 1 uL/well Hoescht stain, the plates were incubated 40 min at 37 C, 5% CO2 and total intensity of fluorescent objects (nuclei) were enumerated by an Acumen Explorer Ex3 (TTP LabTech) fluorescence scanning plate imager (405 nm excitation, 500-530 nm emission). Keywords: NIH Roadmap, MLPCN, MLI, MLSMR, qHTS, NCGC, DNA replication, cancer
As for `Oc1c(Cl)cc(Cl)c(Cl)c1Cc1c(O)c(Cl)cc(Cl)c1Cl`, the Potency entry was “inactive and 16.4 µM (active)”.
In the case of `O=C(CCCCCCCC(=O)N1CCCCC1)N1CCCCC1`, the Potency result is “inactive”.
On the same count and under the same terms, the value for `COc1ccc(C(=O)COC(=O)CN2C(=O)C3CC=CCC3C2=O)c(OC)c1` (stereo unspecified) was “inactive”; that for `CC(=O)Oc1ccccc1C1=NN(C(C)=O)C(c2ccccc2)C1` (stereo unspecified) was “inactive”.
For `COc1ccc(CCN2CC(C(=O)OCC(=O)NCc3ccccc3Cl)CC2=O)cc1OC` (stereo unspecified), the Potency result is “inactive”.
As to `CCOC(=O)C1=CN(Cc2ccc(Br)cc2)S(=O)(=O)NC1C` (stereo unspecified), the Potency entry was “inactive”.
Consider `CC1CCCN(C(=O)Cn2c(=O)oc3cc(S(=O)(=O)N4CCCCC4C)ccc32)C1` (stereo unspecified), for which the Potency entry was “inactive”.
Same read-out and setting: the result for `CCN(CC)c1ccc(/C=N/Nc2nc(C)cc(C)n2)c(O)c1` reads 8.2 µM (active); that for `FC(F)(F)c1cnc(Oc2ccccc2-c2nnc(-c3ccc(Cl)cc3)o2)c(Cl)c1`, “inactive”; that for `COC(=O)c1cc(N2CCNCC2)nc2ccccc12`, 10.3 µM (active).
Still for that read-out and setting: the value for `COc1ccc(C(=O)OCc2cc(=O)n3ccsc3n2)cc1F` was “inactive”.
Take `COc1cccc(/C=N/NC(=O)c2[nH]nc3c2CCc2ccccc2-3)c1O`: the Potency is 3.26 µM (active).
In the case of `O=S(=O)(Cc1ccc(Cl)cc1Cl)c1ccc(Cl)cc1`, the Potency was 1.3 µM (active).
In the case of `Cc1ccc(S(=O)(=O)N2CCN(C(=O)COC(=O)/C=C/c3cccc(Cl)c3)CC2)c(C)c1`, the Potency result is “inactive”.
Consider `CCC(CO)Oc1cc(NCc2ccccc2)c2ncn(C3CCCC3)c2c1` (stereo unspecified), for which the Potency result was “inactive”.
As for `O=S(=O)(O)c1cc2onnc2c2ccccc12`, the Potency result is “inactive”.
On the same count and under the same terms, the result for `Cc1noc(C)c1NC(=O)Nc1cccc2c1O[C@H](CN(C)S(=O)(=O)c1c(C)noc1C)[C@@H](C)CN([C@H](C)CO)C2=O` reads “inactive”.
Consider `CC[C@]12c3[nH]c4cc(CCC(=O)N(C)C)ccc4c3CCN1C(=O)[C@@H](CC(=O)NCCCn1ccnc1)C[C@@H]2C(=O)N1CCN(C(=O)C2CC2)CC1`, for which the Potency entry is “inactive”.
Consider `COC(=O)c1cc(C)sc1NC(=O)CC1Nc2ccccc2NC1=O` (stereo unspecified), for which the Potency result is “inactive”.
The same measure, in the same setting: the value for `O=C(NCCC1CCCCN1S(=O)(=O)c1ccc(F)cc1)C(=O)NC1CC1` (stereo unspecified) was “inactive”.
In the case of `CCOC(=O)c1c(C)c(C(=O)NCCc2ccc(S(N)(=O)=O)cc2)c(C)n1CC`, the Potency result is “inactive”.
`CCN(C(=O)CSc1cccc[n+]1[O-])c1ccccc1`: the Potency entry was “inactive”.
With `CC(C)Cc1nnc(N)s1`, the Potency entry was “inactive”.
For the compound `Cc1ccc(SCC(=O)N2CCN(c3ccc(F)cc3)CC2)cc1`, the re-replication activation is 2.77% [at 1.84 µM] (inactive).
In the case of `C#CCOCCOCCOCCNc1nc(N2CCN(C(=O)[C@H](CCCN=C(N)N)n3cc(C(N)[C@@H](C)CC)nn3)CC2)nc(N2CCN(C(=O)[C@H](CO)n3cc([C@@H](N)C(C)C)nn3)CC2)n1` (stereo partly specified), the Potency entry is “inactive”.
For `COc1cccc(NC(=O)c2ccc(Cn3cc([N+](=O)[O-])cn3)o2)c1`, the Potency result was “inactive”.
